PubChem BioAssay (NCI)
Values joined by “and” are separate entries in the source; they are usually repeats but may differ in a detail not shown here. Equal values may be shown once. The panel holds about 83,000 compounds, 20% with a hit somewhere; the sample as a whole holds those more often.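 Step 1: grow cells in 96-well plates. Step 2: add test compound at a single concentration. Step 3: incubate 48 h. Step 4: record percent growth.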

How the values were obtained:
Test in all cases: NCI-60 one-dose screen, 48 h (100 = growth as untreated, 0 = no growth, -100 = all killed); active = growth percent below 10; inactive = the rest
T-47D breast = test system: T-47D breast
BT-549 breast = test system: BT-549 breast
MDA-MB-435 melanoma = test system: MDA-MB-435 melanoma
SW-620 colon = test system: SW-620 colon
MCF7 breast = test system: MCF7 breast
HCT-116 colon = test system: HCT-116 colon
HCC-2998 colon = test system: HCC-2998 colon
KM12 colon = test system: KM12 colon

Measured: growth

CCCCCCCCCCCCCCCc1ccc(Cl)c(O)c1Cl (tested in a mixture with another compound)
inactive: T-47D breast; 0.25 µM 35.5% | T-47D breast; 10 µM 85.4% | BT-549 breast; 0.25 µM 66.2% | BT-549 breast; 10 µM 103% | MDA-MB-435 melanoma; 0.25 µM 56% | MDA-MB-435 melanoma; 10 µM 103% | SW-620 colon; 0.25 µM 24.4% | SW-620 colon; 10 µM 101% | MCF7 breast; 0.25 µM 16.4% | MCF7 breast; 10 µM 112% | HCT-116 colon; 0.25 µM 21.4% | HCT-116 colon; 10 µM 75.7% | HCC-2998 colon; 0.25 µM 38.6% | HCC-2998 colon; 10 µM 116% | KM12 colon; 0.25 µM 46% | KM12 colon; 10 µM 96.7%

O=c1c2ccccc2nc2n1Cc1nc3ccccc3c(=O)n1C2
inactive: T-47D breast; 10 µM unless noted 106% and 108% | BT-549 breast; 10 µM unless noted 89.8% and 94.1% | MDA-MB-435 melanoma; 10 µM unless noted 93.5% and 101% | SW-620 colon; 10 µM unless noted 97.3% and 103% | MCF7 breast; 10 µM unless noted 84.5% and 97.9% | HCT-116 colon; 10 µM unless noted 111% and 94.6% | HCC-2998 colon; 10 µM unless noted 106% and 104% | KM12 colon; 10 µM unless noted 99.6% and 101%

O=C(c1ccc(Cl)cc1)C(NCCO)c1ccc(Cl)cc1 (configuration not stated)
inactive: T-47D breast; 10 µM unless noted 85.4% | BT-549 breast; 10 µM unless noted 104% and 94.6% | MDA-MB-435 melanoma; 10 µM unless noted 97.9% and 108% | SW-620 colon; 10 µM unless noted 101% and 102% | MCF7 breast; 10 µM unless noted 103% and 97.3% | HCT-116 colon; 10 µM unless noted 102% and 99.4% | HCC-2998 colon; 10 µM unless noted 101% | KM12 colon; 10 µM unless noted 105% and 101%
